Source: PubChem BioAssay (NCI)
Compounds without any hit were thinned out: in the full panel of roughly 83,000, 20% have a hit.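 96-well plates, one dose, 48 hours. Percent growth reported; active if below 10.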 Unmarked numbers belong to inactive results. Activity calls are given as the source filed them.

Test system: MDA-MB-468 breast
Assay: NCI-60 one-dose screen, 48 h (100 = growth as untreated, 0 = no growth, -100 = all killed)
Settings: 10 µM unless noted

Row | Structure (SMILES) | growth
1 | S=c1nc(-c2ccccn2)c(-c2ccccn2)n[nH]1 | 108%
2 | O=C1NC(=S)NC(=O)C1=Cc1cn(Cc2ccccn2)c2ccccc12 | -40.6% (active)
3 | CCN(CC)CCOc1ccc(Nc2ncc3cc(-c4c(Cl)cccc4Cl)c(=O)n(CCOC)c3n2)cc1 | 3.97% (active)
4 | N#Cc1c(O)c2c(c(O)c1C#N)C(=O)c1ccccc1C2=O | 7.71% (active)
5 | CC(=O)CSC(C)=O | 99.1%
6 | C=C1c2c(C)nn(-c3ccc(O)cc3)c2N(C)C23C[C@@H]1C1(C)c4c(C)nn(-c5ccc(O)cc5)c4N(C)C(C)(C[C@H]12)C3 (stereo partly specified) | -5.71% (active)
7 | CC[C@H](C)[C@H]1NC(=O)[C@@H](N[C@](C)(O)[C@@H](N)CC(C)C)[C@@H](C)OC(=O)[C@H](Cc2ccc(OC)cc2)N(C)C(=O)[C@@H]2CCCN2C(=O)[C@H](CC(C)C)NC(=O)[C@@H](C)C(=O)[C@H](C(C)C)OC(=O)C[C@@H]1O | -31.2% (active)
8 | COc1ccc(OC)c(/C=N/Nc2ncnc3c2c(C)nn3C)c1 | 106%
9 | COc1cc2oc(-c3ccc(O)cc3)cc(=O)c2c(O)c1I | 105%
10 | C/C(=N\NC(=O)CSc1nc2ccccc2c(=O)n1Cc1ccc(S(N)(=O)=O)cc1)c1ccc(F)cc1 | 114%
11 | COc1cc2nc(N3CCCC3)nc(NCC3CCCCC3)c2cc1OC | -41.2% (active)
